Results filed as inconclusive are left out. Where a call stands in place of a potency, no number is given. Active and inactive are the calls of the source. Calls follow the shape of the dose curve; as a rule, active = well fitted curve in the direction sought with a large enough effect; inconclusive = small, poorly fitted or top-dose-only effect, or another doubt; inactive = no such curve, though single readings can be large; an effect the other way counts as inactive or inconclusive.
Legend:
[1] = biological target: Metallo-beta-lactamase type 2 (Klebsiella pneumoniae) (UniProt C7C422); assay: qHTS to identify inhibitors of the New Delhi Metallo-beta-lactamase (NDM): assay validation screen against the NCATS LOPAC Collection (AID 1794843);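 also: nitrocefin turnover by NDM-1 measured as 485 nm absorbance at plateau; series mostly up to about 38 µM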
How it was run: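 Enzyme 2 nM final, 50 mM HEPES pH 7.0, 1 uM ZnSO4, 0.01% Tween20; cpds in DMSO, preincub w/ enzyme; + nitrocefin (50 uM stock); A485 at plateau; no-enzyme column as blank.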

[2] = biological target: Phospholipid hydroperoxide glutathione peroxidase GPX4 (Homo sapiens) (UniProt P36969); assay: Primary qHTS Assay for Inhibitors of Recombinant Selenoprotein Glutathione Peroxidase 4 (GPX4) (AID 1845192); also: nearly all actives have a fitted effect of over 65% in size
How it was run: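 GR-coupled readout: 100 nM GR, 1 mM GSH, 0.5 mM NADPH; NADPH fluorescence (ex 340/em 450 nm) read at t=0 and after 15 min RT. GPX4 200 nM, preincubated 30 min with compound; substrate 0.5 mM CHP.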

[3] = biological target: Glutathione peroxidase 1 (Homo sapiens) (UniProt P07203); assay: Primary qHTS Assay for Inhibitors of Recombinant Selenoprotein Glutathione Peroxidase 1 (GPX1) (AID 1845191); also: nearly all actives have a fitted effect of over 65% in size
How it was run: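 Recombinant GPX1 (10 nM final) was preincubated with compound for 30 min at room temperature, then reacted with 1 mM GSH, 0.5 mM CHP, 0.5 mM NADPH and 100 nM glutathione reductase; NADPH fluorescence (340/450 nm) was read at 0 and 15 min.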

Chain of Glutathione peroxidase 1 (Homo sapiens) (P07203 whole entry, looked up): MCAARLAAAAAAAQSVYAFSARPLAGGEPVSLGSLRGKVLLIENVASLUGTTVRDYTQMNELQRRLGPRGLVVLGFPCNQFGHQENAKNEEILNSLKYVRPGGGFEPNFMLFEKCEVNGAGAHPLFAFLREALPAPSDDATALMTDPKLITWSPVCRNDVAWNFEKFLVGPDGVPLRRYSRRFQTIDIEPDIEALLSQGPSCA
Chain of Phospholipid hydroperoxide glutathione peroxidase GPX4 (Homo sapiens) (P36969 whole entry, looked up): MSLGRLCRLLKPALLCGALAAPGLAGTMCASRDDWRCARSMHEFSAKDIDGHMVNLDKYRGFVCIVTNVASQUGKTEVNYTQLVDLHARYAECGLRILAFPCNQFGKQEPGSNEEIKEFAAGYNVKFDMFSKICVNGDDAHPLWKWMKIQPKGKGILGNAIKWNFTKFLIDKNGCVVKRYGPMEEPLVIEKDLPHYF
Chain of Metallo-beta-lactamase type 2 (Klebsiella pneumoniae) (C7C422 whole entry, looked up): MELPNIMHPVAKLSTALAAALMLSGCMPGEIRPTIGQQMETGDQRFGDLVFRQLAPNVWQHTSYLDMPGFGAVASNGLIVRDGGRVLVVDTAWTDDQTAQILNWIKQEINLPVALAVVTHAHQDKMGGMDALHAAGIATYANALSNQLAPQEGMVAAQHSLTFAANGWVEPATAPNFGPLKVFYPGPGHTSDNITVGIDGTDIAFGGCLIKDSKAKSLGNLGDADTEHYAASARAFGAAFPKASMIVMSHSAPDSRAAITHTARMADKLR

SMILES | Potency [1] | Potency [2] | Potency [3]
N#CC(=C(\N)Sc1ccccc1N)/C(C#N)=C(/N)Sc1ccccc1N | inactive | inactive | –
COc1ccccc1N1CCN(CCN(C(=O)c2ccc(F)cc2)c2ccccn2)CC1 | – | inactive | inactive
OC1(c2ccc(Cl)cc2)CCN(Cc2c[nH]c3ccccc23)CC1 | inactive | inactive | –
CC(=O)NNC(=O)N1Cc2ccccc2Oc2ccc(Cl)cc21 | inactive | inactive | –
N[C@H](C(=O)O)[C@H](Cc1ccccc1)C(=O)O | – | inactive | inactive
N=C(N)SCCN | inactive | inactive | –
CC1=C(/C=C/C(C)=C/C=C/C(C)=C\C(=O)O)C(C)(C)CCC1 | inactive | inactive | –
CC(O)C(O)[C@H]1CNc2nc(N)[nH]c(=O)c2N1 (some centres not stated) | – | inactive | inactive
C[C@@]1(C2CCCC2)Cc2cc(OCC(=O)O)c(Cl)c(Cl)c2C1=O | inactive | inactive | –
O=c1cc(-c2ccccc2)[nH]c2nc(Cl)ccc12 | – | inactive | inactive
O=C(O)/C=C/c1cnc[nH]1 | – | inactive | inactive
CNCCc1cnc(CCC(c2ccccc2)c2ccccc2)[nH]1 | – | – | inactive
NCCCNCCCCNCCCN | inactive | inactive | –
CC(=O)/C(C)=N/O | – | inactive | inactive
